Source: the supplement of paper PMC3334620
The full ranking holds about 33,000 sequences; the median of “E-score (-0.5 to 0.5)” is about -0.011, and the highest 2% start at about 0.28. For the sample, the highest values were picked, then their nearest neighbours and some sequences at random.

Molecular target: T1, Gcr1 (UniProt P07261)
T1 sequence: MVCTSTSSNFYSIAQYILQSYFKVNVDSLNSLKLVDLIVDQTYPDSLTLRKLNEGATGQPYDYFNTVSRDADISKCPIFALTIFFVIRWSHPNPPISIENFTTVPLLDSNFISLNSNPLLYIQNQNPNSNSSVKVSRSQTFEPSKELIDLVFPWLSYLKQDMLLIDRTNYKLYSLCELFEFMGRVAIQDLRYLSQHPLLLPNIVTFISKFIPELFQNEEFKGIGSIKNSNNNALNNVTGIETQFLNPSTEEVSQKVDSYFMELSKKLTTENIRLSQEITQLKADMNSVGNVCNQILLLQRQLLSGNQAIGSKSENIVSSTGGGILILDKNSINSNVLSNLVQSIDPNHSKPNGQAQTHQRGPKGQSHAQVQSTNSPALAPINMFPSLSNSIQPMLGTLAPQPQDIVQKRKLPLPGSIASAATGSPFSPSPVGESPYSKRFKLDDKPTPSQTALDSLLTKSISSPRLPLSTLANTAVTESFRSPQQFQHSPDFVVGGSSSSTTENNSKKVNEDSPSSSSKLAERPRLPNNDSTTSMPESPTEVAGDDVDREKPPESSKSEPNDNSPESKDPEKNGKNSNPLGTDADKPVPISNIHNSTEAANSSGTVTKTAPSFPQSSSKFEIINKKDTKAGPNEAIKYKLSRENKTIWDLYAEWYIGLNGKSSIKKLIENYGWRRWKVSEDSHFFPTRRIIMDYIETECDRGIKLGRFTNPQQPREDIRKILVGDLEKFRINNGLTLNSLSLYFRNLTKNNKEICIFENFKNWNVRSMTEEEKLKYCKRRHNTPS
Test: PBM E-score (8-mer binding enrichment) (E-score (-0.5 to 0.5)); higher = stronger / more preferred TF binding
Conditions: protein concentration: 100 nM; construct: GST-full length
In short: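 PURExpress in vitro transcription/translation supplied GST-tagged yeast transcription factors, either full-length or DNA-binding domain. Applied at about 100-200 nM to universal all-10-mer Agilent arrays double-stranded by primer extension, the bound protein was detected with fluorescent anti-GST. E-scores, modified Wilcoxon-Mann-Whitney statistics, were given by the Universal PBM Analysis Suite to ungapped eight-base words pooled with their reverse complements after masliner normalisation.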

| Sequence | PBM E-score |
| --- | --- |
| AAACCAAC | 0.0391 |
| CTATATTA | 0.307 |
| GCGGCGCA | -0.064 |
| AGCTTCCA | 0.458 |
| AAAAGGAT | -0.00496 |
| CCGGTTGC | 0.317 |
| AGGAATAC | 0.0815 |
| AATTCGAT | -0.0107 |
| AAGGCTGC | 0.302 |
| CAGGAATG | 0.115 |
| GCGGAACC | 0.341 |
| TCGTCCCA | -0.0947 |
| GCAGCAGA | -0.135 |
| AGGCCAGG | -0.25 |
| ATGGATGG | -0.034 |
| AACATTTC | -0.0184 |
| AAGTAGAA | 0.0726 |
| CCATTTAA | 0.304 |
| ATACTGGA | 0.373 |
| ATTTCCAA | 0.0988 |
| ATAATTAC | 0.0678 |
| CGCTTTCA | -0.00233 |
| CGGGCTGC | 0.234 |
| GTACAAAA | -0.0647 |
| TACCACTA | 0.365 |

| Sequence | PBM E-score |
| --- | --- |
| CAGCGCCA | 0.0174 |
| GCTTCTAA | 0.116 |
| ACCAATGG | 0.0385 |
| CTAAGGCC | 0.046 |
| AAATTTTG | 0.088 |
| GGGATCAC | -0.137 |
| AATGCTAC | -0.0602 |
| ATGCAAAC | 0.115 |
| CGACGTCC | 0.0613 |
| CTATCGAC | -0.0454 |
| GCGGAAAC | -0.0701 |
| CCGGCATC | 0.38 |
| GATGGGAA | 0.123 |
| AGTATCTA | -0.103 |
| TCCAAAGA | 0.0425 |
| AGGAACCT | 0.38 |
| ACGCAGCA | -0.0163 |
| GACCATCC | -0.0793 |
| AAATCGCA | -0.021 |
| CCACCCTA | 0.0045 |
| GAGGCGCA | 0.0503 |
| GGTATCGA | 0.00098 |
| GCAGGCCC | -0.133 |
| CGCTGCCA | 0.185 |
| GATGCCGC | 0.267 |

| Sequence | PBM E-score |
| --- | --- |
| ATTCAAGC | -0.0491 |
| ATAGTAGA | 0.191 |
| CGATGCTA | 0.266 |
| ATTAAAAC | 0.113 |
| CCATCCAC | -0.0219 |
| CTCTGGAA | 0.256 |
| AGGCGTCG | -0.0284 |
| CCCTGGCA | -0.00029 |
| CCGGCAAG | -0.101 |
| AGAGCGCC | 0.0412 |
| GGATCCAA | 0.299 |
| CGGGATTC | 0.39 |
| CACTTCCG | 0.0282 |
| TACCGTAA | 0.0593 |
| GCTTCTAC | 0.301 |
| ACCGGACT | -0.0693 |
| CCTGCGTA | 0.0119 |
| CCGGAACA | -0.0359 |
| AGGCAGAT | 0.0845 |
| CGCTCAAC | -0.0355 |
| GGGGTTTA | -0.117 |
| GCGCCTAC | 0.256 |
| AGCCTTGA | -0.273 |
| CGGCACCG | 0.143 |
| CCGTCCAC | 0.016 |

| Sequence | PBM E-score |
| --- | --- |
| TGGCTGAA | 0.0392 |
| CTGGCATA | 0.0454 |
| CGCTCCGA | -0.0796 |
| AACCAGAC | -0.0315 |
| GCAGAAGC | 0.0881 |
| ACGGACGC | 0.14 |
| CTGTTCCC | -0.0872 |
| AGCAGCTA | 0.273 |
| GAGTTCAC | -0.0309 |
| AGGGCGTC | 0.26 |
| GCTTTGGA | 0.0838 |
| GCAGCCGC | 0.282 |
| CCGGAACC | 0.325 |
| ATACCTTG | -0.108 |
| CGTGGTAG | -0.133 |
| CAGGCCCG | -0.263 |
| CAGGATGA | 0.0175 |
| ACGAATCT | 0.122 |
| CCTAAATC | 0.306 |
| CTGTTGGA | 0.103 |
| GCCTACTA | 0.00583 |
| CGTCTCCA | 0.284 |
| GCAGCTAA | 0.329 |
| ACTGTCTC | -0.0499 |
| ATTGTGAG | -0.17 |

| Sequence | PBM E-score |
| --- | --- |
| AAGGAAGA | -0.00011 |
| CAAGGAAG | 0.143 |
| GCGGAAGC | 0.314 |
| ACGCGCAT | -0.0657 |
| CCACAAAA | 0.282 |
| CACCGGTC | -0.271 |
| AGTCTCCA | 0.0915 |
| ACAGGAAG | 0.455 |
| TAGTCTGA | -0.0964 |
| AGCTAATA | 0.0193 |
| GCCTCCAC | -0.0325 |
| CCCTGTAC | -0.0614 |
| CCTGCTCA | -0.0926 |
| GACTGGAC | 0.0539 |
| GCTACCAA | 0.179 |
| AGCACCCG | 0.282 |
| GGCATTTA | -0.124 |
| CCCCAGAC | 0.0344 |
| GATATTGC | 0.00295 |
| CTCCTGAA | 0.085 |
| CCAGCTTA | -0.0932 |
| GACATCCC | 0.0126 |
| GAGCGAAC | -0.28 |
| AACAATGT | 0.0351 |
| GAATGGCC | -0.116 |

| Sequence | PBM E-score |
| --- | --- |
| CACCACTC | 0.134 |
| CATTCGGA | 0.00656 |
| CGCCATTC | 0.0469 |
| GACGCCTC | 0.282 |
| CCGTCTAA | 0.0045 |
| TGATACCA | 0.107 |
| CTCGCGCC | -0.166 |
| CGTACCGC | -0.162 |
| ACGCCATG | -0.0676 |
| CTTCTATA | 0.187 |
| TCGTCTAA | 0.112 |
| CCCGAATA | 0.334 |
| CGAACCTA | -0.117 |
| ACGAAGCG | 0.0293 |
| AGGTTCGG | -0.0598 |
| AACGGAGG | -0.167 |
| CTCCGCAA | 0.0291 |
| AGGCACTG | -0.0493 |
| CGACATTC | -0.0306 |
| CCGGCTGC | 0.314 |
| CCACTATA | 0.276 |
| ACAAGAAG | 0.415 |
| CAAGATTC | 0.122 |
| CGAACCCC | 0.0243 |
| AGATGCCG | 0.273 |

| Sequence | PBM E-score |
| --- | --- |
| AAATTTGG | 0.301 |
| AACAGGAT | 0.318 |
| AATTGTCT | -0.147 |
| ACCATCCT | 0.0586 |
| ACCGGAAT | 0.185 |
| CTGGATCC | 0.346 |
| GGAACCCC | 0.394 |
| CGTTCCAA | 0.03 |
| ATGCCGGA | 0.215 |
| GAGAAGAA | 0.0707 |
| AGATGCTC | 0.0444 |
| GGCCCGCA | -0.0485 |
| AAAGCCCC | -0.121 |
| CCAGTTAG | 0.0191 |
| CAGGTATA | -0.0414 |
| GAAGTCAA | 0.297 |
| ATTTTAGG | 0.249 |
| ACTCCCTA | -0.0517 |
| ACCTGTGG | -0.0729 |
| AGTGGTAA | -0.099 |
| CGCTTCCA | 0.351 |
| CGTAAGAG | -0.199 |
| GATTGGAA | 0.258 |
| CCCTTCCA | -0.0993 |
| GCCGGAAC | 0.247 |
